Screening results as filed in PubChem.
VHR inh color: blocks the human dual specificity phosphatase VHR1 | P51452 | recombinant VHR phosphatase, colorimetric substrate read-out | inhibition, % at 20 µM | 50,000 compounds, 0.7% hits | AID 1992; in the data active = inhibition above about 60%
Target sequence (P51452 whole entry, looked up): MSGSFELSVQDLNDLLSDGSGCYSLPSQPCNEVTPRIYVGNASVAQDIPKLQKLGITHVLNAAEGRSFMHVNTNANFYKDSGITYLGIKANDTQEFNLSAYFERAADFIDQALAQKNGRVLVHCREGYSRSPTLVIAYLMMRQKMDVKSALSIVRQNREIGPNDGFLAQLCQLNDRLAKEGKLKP
Numbers without * were called inactive. This excerpt belongs to a sample that is enriched for hits.

SMILES	VHR inh color
O=C(O)c1cc(-c2ccc(/C=N/Nc3ccc([N+](=O)[O-])cn3)o2)ccc1Cl	-1
C/C(=N\Nc1nnc2c(n1)[nH]c1ccccc12)c1ccc(Br)cc1	-17
CCN(CC)c1ccc(/C=C2\C(=O)NC(=O)N(c3cc(C)cc(C)c3)C2=O)o1	-24
Cc1ccc(-c2nc3cc(Cl)ccc3o2)cc1NS(=O)(=O)c1ccccc1	-6
Cc1ccc(C(=O)NC(Nc2ccccc2C(F)(F)F)C(Cl)(Cl)Cl)cc1 (stereo unspecified)	-14
COc1cc(/C=N/O)ccc1OCc1ccc(Cl)cc1	105*
COc1ccc(N2C(=O)NC(=O)/C(=C/c3cn(CCOc4ccccc4OC)c4ccccc34)C2=O)cc1	-15
Cc1cccc(N2C(=O)NC(=O)/C(=C\c3ccc(-c4ccccc4C(=O)O)o3)C2=O)c1	-4
O=C(COc1ccc2ccccc2c1)N1CCN(S(=O)(=O)c2ccc(Cl)cc2)CC1	-9
CCCOC(=O)c1ccc(NC(=O)c2cc(Cl)c(OC)c(Cl)c2)cc1	-11
O=C1NN(c2ccccc2)C(=O)/C1=C/c1ccc(OCc2ccc(F)cc2)cc1	16
C=CCc1cc(/C=C2/C(=O)NC(=O)N(c3cccc(C)c3)C2=O)cc(OC)c1O	13
CCOc1ccc(Cl)cc1/C=C1\C(=N)N2N=C(CC)SC2=NC1=O	-9
CC1=C(C(=O)OC(C)C)C(c2cccc(Br)c2)NC(=O)N1 (stereo unspecified)	-14
CC(C)C1=NN2C(=N)/C(=C/c3ccc(-c4ccc([N+](=O)[O-])cc4)o3)C(=O)N=C2S1	-4
COc1ccc2c(c1OC)C(=O)N(c1ccc(NC(C)=O)cc1)C2=O	-16
O=C(O)CSCC(NC(=S)Nc1ccccc1)C(=O)O (stereo unspecified)	-4
COc1ccc(/C=C2\SC(=S)N(CCC(=O)OC3CCCCC3)C2=O)cc1	-7
O=C(CSc1nsc(SCC(=O)Nc2nc(-c3ccccc3)cs2)n1)Nc1nc(-c2ccccc2)cs1	-12
COC(=O)C1=C(C)N(C)C(C)=C(C(=O)OC)C1c1cc(Br)c(OC)c(OC)c1	116*
Cc1ccc(OCC(=O)Nc2ccc(Cl)cn2)c(C)c1	-31
CCCCC(=O)NNC(=O)COc1ccc(Cl)cc1	-33
NC(N)=N/N=C/c1ccccc1OS(=O)(=O)c1ccccc1	-6
Cc1ccc(C)n1-c1ccc(Cl)cc1C(=O)O	85*
O=C1C2C(c3ccc([N+](=O)[O-])cc3)OC3(C(=O)c4ccccc4C3=O)C2C(=O)N1c1ccc(Cl)cc1 (stereo unspecified)	-12
SMILES	VHR inh color
Cc1cc(N(C)/N=C/c2ccccc2Cl)nc(-c2ccccc2O)n1	8
CSc1ccc(C2NC(=O)CCC2[N+](=O)[O-])cc1 (stereo unspecified)	100*
CCOC(=O)C1=NNC2(c3ccc(Cl)cc3)C(=O)N(c3cccc(OC)c3)C(=O)C12 (stereo unspecified)	100*
Cc1cc2c(cc1C)NC(c1c(F)cccc1F)C1=C(CC(C)(C)CC1=O)N2 (stereo unspecified)	-9
CC1(C)Cc2c(sc3nc(SCCc4ccccc4)n(CCc4ccccc4)c(=O)c23)CO1	-16
CCOC(=O)C1=NNC(C(=O)c2ccc(Cl)cc2)C1c1ccc(OC)cc1 (stereo unspecified)	115*
COC(=O)C1=C(C)NC(C)=C(C(=O)OC)C1c1ccc(Cl)cc1	-19
COc1ccc(OC)c(NC(=O)c2cc(Cl)c(OC)c(Cl)c2)c1	-14
CC1=C(C#N)c2nc(N)c(C#N)c(C)c2/C1=C\c1ccc(-c2cccc(Cl)c2)o1	17
O=C(Cn1cc(/C=C2\SC(=O)NC2=O)c2ccccc21)Nc1ccccc1	4
Cc1nc(-c2ccccc2)nc2nc(-c3ccccc3)nc(C)c12	2
O=C(O)C1Nc2c(C(=O)N3CCCC3)cccc2C2C=CCC12 (stereo unspecified)	-1
CCOc1cc(N2CCOCC2)c(OCC)cc1N	88*
Cc1ccc(/C=C2/SC(=S)N(CCC(=O)O)C2=O)o1	13
COCCN1C(=O)C(=O)/C(=C(/O)c2ccccc2)C1c1ccc2c(c1)OCO2 (stereo unspecified)	17
O=C(Nc1ccc(Cl)cc1)C1C2C3CCC(C3)C12 (stereo unspecified)	118*
O=C(/C=C/c1ccco1)NCCCCNC(=O)/C=C/c1ccco1	26
CC1=C(C(=O)OC(C)C)C(c2ccccc2Br)CC(=O)N1 (stereo unspecified)	102*
COc1ccc(N2C(=O)CC(Sc3nnc(N)s3)C2=O)cc1 (stereo unspecified)	2
Cc1nc2cc(-c3cccc(F)c3)nn2c(C)c1Cl	-12
O=C(/C=C/c1ccccc1)Nc1ccccc1CO	-1
Cc1ccc(/C(O)=C2\C(=O)C(=O)N(c3ccc(O)cc3)C2c2ccc([N+](=O)[O-])cc2)cc1 (stereo unspecified)	41
COc1ccc(C2CC(=O)C3=C(C2)Nc2ccccc2NC3c2c(F)cccc2Cl)cc1 (stereo unspecified)	8
O=C(O)c1cccc2c1NC(c1cccc3ccccc13)C1CC=CC21 (stereo unspecified)	23
Cc1cc(C=O)c(C)n1-c1ccc([N+](=O)[O-])cc1	6
SMILES	VHR inh color
Cc1c(Cl)cccc1N=C1NC(=O)/C(=C/c2ccc3c(c2)OCO3)S1	24
O=C(CN(c1ccccc1)S(=O)(=O)c1ccccc1[N+](=O)[O-])Nc1ccccc1Br	-10
COc1ccc(CCN(C(=S)Nc2ccccc2)C2CC(=O)N(c3ccc(Cl)cc3)C2=O)cc1 (stereo unspecified)	-4
C=C(CC(Cc1ccccc1)C(=O)O)c1ccccc1 (stereo unspecified)	97*
Cc1ccc(C2=NN3C(C2)c2ccccc2OC3c2ccc(O)cc2)cc1 (stereo unspecified)	11
CCCN1CCC(=NNC(=O)c2ccccc2O)CC1	-14
COc1cc(C2Nc3ccccc3NC3=C2C(=O)CC(c2ccc(Cl)cc2)C3)cc(Br)c1O (stereo unspecified)	-3
CCOC(=O)c1c(-c2cc(C)ccc2C)csc1NC(=O)c1c(F)cccc1F	3
O=S(=O)(c1ccc(F)cc1)n1cccc1	-9
N#CC1=C(S)NC(=O)C(C#N)C12CCCCC2 (stereo unspecified)	81*
CCOC(=O)CCC(=O)Nc1cc(-c2cccc(C)c2)[nH]n1	12
Cc1ccc(/C=C2\C(=O)NC(=O)N(c3cccc(Br)c3)C2=O)cc1	10
S=C(NCCN1CCOCC1)Nc1ccccc1	99*
CC(=N/O)/C(C)=N\NS(=O)(=O)c1ccc(C)cc1	2
O=C(N/N=C/c1ccc(O)cc1O)c1[nH]c2ccc([N+](=O)[O-])cc2c1-c1ccccc1	26
CCN1C(=O)/C(=C\c2cc(Cl)ccc2OCc2ccccc2)SC1=S	105*
O=C(/C=C/c1ccc(-c2ccccc2[N+](=O)[O-])o1)Nc1ccc(-c2nc3ccccc3o2)cc1	106*
